Experimental data reported in the supplement of paper PMC11732987, “Enantioselective OTUD7B fragment discovery through chemoproteomics screening and high-throughput optimisation” (Communications Chemistry, 2025).
A number with no mark means an inactive call.

Legend:
Test in all cases: log2 ratio of Biotin-Ahx-Ub-VS probe labelling (compound/DMSO); higher = less target engagement, active = hit call of the paper (q ≤ 0.05, log2 ratio ≤ -1)
Conditions in all cases: treatment time: 3 h
[1] = compound: CCC1N(CCc2sccc12)C(=O)CCl
Procedure, shortened: (§1)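 DUBs in HEK293T lysate were labelled with Biotin-Ahx-Ub-VS (0.5 µM final, 1 h) after a 3 h treatment with compound at 50 or 200 µM or with DMSO, done in triplicate on 495 µg of lysate per sample. NeutrAvidin-enriched proteins were digested with LysC and trypsin and run by diaPASEF LC-MS/MS. Median-normalised label-free quantities gave average base-two log ratios of compound to DMSO by unpaired t-test, restricted to proteins with at least 2 unique peptides.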

[2] = compound: CN1c2ccccc2C(CS1(=O)=O)NC(=O)CCl
Procedure, shortened: as §1

[3] = compound: Cl.ClCC(=O)N1CCc2ncncc2C1
Procedure, shortened: as §1

[4] = compound: Cl.Cn1ncc2C(CCCc12)NC(=O)CCl
Procedure, shortened: as §1

[5] = compound: ClCC(=O)NC1CCOc2ccccc12
Procedure, shortened: as §1

[6] = compound: ClCC(=O)NC1CCCc2ccccc12
Procedure, shortened: (§2)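 Spectronaut label-free, global-median-normalised protein quantities underlie these values, which are average ratios of compound to vehicle from an unpaired t-test. They are reported as log2 and include only proteins identified by two or more unique peptides. Samples of HEK293T lysate (495 µg) were treated in triplicate with a compound concentration series or vehicle for 3 h, then labelled with Biotin-Ahx-Ub-VS at 0.5 µM final for 1 h before NeutrAvidin enrichment, LysC and trypsin digestion, and diaPASEF LC-MS/MS.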

[7] = compound: ClCC(=O)N[C@@H]1CCCc2ccccc12
Procedure, shortened: as §2

[8] = compound: ClCC(=O)N[C@H]1CCCc2ccccc12
Procedure, shortened: as §2

[9] = compound: CCC1N(CCc2cc(OC)c(Cl)cc12)C(=O)CCl
Procedure, shortened: as §1

[10] = compound: CCCC1N(CCc2cc(OC)c(OC)cc12)C(=O)CCl
Procedure, shortened: as §1

[11] = compound: CN(Cc1cccc(Br)c1)C(=O)CCl
Procedure, shortened: as §1

[12] = compound: CN(Cc1cccc(OCc2ccccc2C)c1)C(=O)CCl
Procedure, shortened: as §1

[13] = compound: CN(Cc1ccccc1)C(=O)CCl
Procedure, shortened: as §1

[14] = compound: COc1ccc(CN(C)C(=O)CCl)cc1
Procedure, shortened: as §1

[15] = compound: COc1cccc(CN(CCCc2ccccc2)C(=O)CCl)c1
Procedure, shortened: as §1

[16] = compound: ClCC(=O)N1CCc2cc(Cl)c(Cl)cc2C1
Procedure, shortened: as §1

[17] = compound: ClCC(=O)N1CCc2nc(ncc2C1)-c1ccccc1
Procedure, shortened: as §1

[18] = compound: ClCC(=O)N1CCc2nocc2C1
Procedure, shortened: as §1

[19] = compound: ClCC(=O)N1CCc2scc(Br)c2C1
Procedure, shortened: as §1

[20] = compound: ClCC(=O)NC(C1CCCC1)c1cccs1
Procedure, shortened: as §1

Target: OTUD4 (UniProt Q01804)
Sequence of UniProt Q01804 (Q01804 whole entry): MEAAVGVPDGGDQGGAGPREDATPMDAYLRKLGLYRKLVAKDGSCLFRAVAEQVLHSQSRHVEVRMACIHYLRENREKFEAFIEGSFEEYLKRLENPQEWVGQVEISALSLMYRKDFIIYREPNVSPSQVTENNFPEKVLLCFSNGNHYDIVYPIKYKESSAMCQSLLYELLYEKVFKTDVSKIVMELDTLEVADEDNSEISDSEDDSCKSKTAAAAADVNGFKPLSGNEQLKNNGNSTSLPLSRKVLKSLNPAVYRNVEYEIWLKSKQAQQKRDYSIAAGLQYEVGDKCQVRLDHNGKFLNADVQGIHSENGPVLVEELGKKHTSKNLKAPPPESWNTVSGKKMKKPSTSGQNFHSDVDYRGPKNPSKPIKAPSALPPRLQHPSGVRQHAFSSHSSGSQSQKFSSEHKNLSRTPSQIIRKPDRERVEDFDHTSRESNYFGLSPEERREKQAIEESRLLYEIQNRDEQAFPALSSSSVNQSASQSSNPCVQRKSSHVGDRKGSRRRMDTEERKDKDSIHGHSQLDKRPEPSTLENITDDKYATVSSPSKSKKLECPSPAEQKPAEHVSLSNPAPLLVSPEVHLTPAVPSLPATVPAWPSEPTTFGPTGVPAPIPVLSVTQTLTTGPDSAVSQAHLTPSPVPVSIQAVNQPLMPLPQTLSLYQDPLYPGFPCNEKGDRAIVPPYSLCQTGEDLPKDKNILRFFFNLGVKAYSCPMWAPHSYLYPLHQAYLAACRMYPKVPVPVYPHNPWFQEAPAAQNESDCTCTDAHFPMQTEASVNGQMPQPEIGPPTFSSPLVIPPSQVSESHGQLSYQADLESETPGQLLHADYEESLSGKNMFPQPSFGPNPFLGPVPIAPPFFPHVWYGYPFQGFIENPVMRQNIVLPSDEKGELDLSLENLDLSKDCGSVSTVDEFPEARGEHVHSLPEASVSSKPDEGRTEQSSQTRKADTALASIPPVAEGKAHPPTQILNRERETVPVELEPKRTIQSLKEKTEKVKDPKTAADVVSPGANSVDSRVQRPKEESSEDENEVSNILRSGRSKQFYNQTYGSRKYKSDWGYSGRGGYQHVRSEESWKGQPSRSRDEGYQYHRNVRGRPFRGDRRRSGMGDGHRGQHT
- log2 ratio of Biotin-Ahx-Ub-VS probe labelling ([1]; compound concentration: 50uM): -0.293
- log2 ratio of Biotin-Ahx-Ub-VS probe labelling ([1]; compound concentration: 200uM): -0.576
- log2 ratio of Biotin-Ahx-Ub-VS probe labelling ([2]; compound concentration: 50uM): -0.595
- log2 ratio of Biotin-Ahx-Ub-VS probe labelling ([2]; compound concentration: 200uM): -1.51 (active)
- log2 ratio of Biotin-Ahx-Ub-VS probe labelling ([3]; compound concentration: 50uM): -0.152
- log2 ratio of Biotin-Ahx-Ub-VS probe labelling ([3]; compound concentration: 200uM): -0.671
- log2 ratio of Biotin-Ahx-Ub-VS probe labelling ([4]; compound concentration: 50uM): -0.813
- log2 ratio of Biotin-Ahx-Ub-VS probe labelling ([4]; compound concentration: 200uM): -1.46 (active)
- log2 ratio of Biotin-Ahx-Ub-VS probe labelling ([5]; compound concentration: 50uM): -0.624
- log2 ratio of Biotin-Ahx-Ub-VS probe labelling ([5]; compound concentration: 200uM): -1.33 (active)
- log2 ratio of Biotin-Ahx-Ub-VS probe labelling ([6]; compound concentration: 0.78uM): -0.158
- log2 ratio of Biotin-Ahx-Ub-VS probe labelling ([6]; compound concentration: 1.56uM): -0.085
- log2 ratio of Biotin-Ahx-Ub-VS probe labelling ([6]; compound concentration: 3.13uM): -0.223
- log2 ratio of Biotin-Ahx-Ub-VS probe labelling ([6]; compound concentration: 6.25uM): -0.319
- log2 ratio of Biotin-Ahx-Ub-VS probe labelling ([6]; compound concentration: 12.5uM): -0.411
- log2 ratio of Biotin-Ahx-Ub-VS probe labelling ([6]; compound concentration: 25uM): -0.655
- log2 ratio of Biotin-Ahx-Ub-VS probe labelling ([6]; compound concentration: 50uM): -1.21 (active)
- log2 ratio of Biotin-Ahx-Ub-VS probe labelling ([6]; compound concentration: 100uM): -1.92 (active)
- log2 ratio of Biotin-Ahx-Ub-VS probe labelling ([6]; compound concentration: 200uM): -2.86 (active)
- log2 ratio of Biotin-Ahx-Ub-VS probe labelling ([7]; compound concentration: 0.78uM): -0.206
- log2 ratio of Biotin-Ahx-Ub-VS probe labelling ([7]; compound concentration: 1.56uM): -0.14
- log2 ratio of Biotin-Ahx-Ub-VS probe labelling ([7]; compound concentration: 3.13uM): -0.152
- log2 ratio of Biotin-Ahx-Ub-VS probe labelling ([7]; compound concentration: 6.25uM): -0.172
- log2 ratio of Biotin-Ahx-Ub-VS probe labelling ([7]; compound concentration: 12.5uM): -0.352
- log2 ratio of Biotin-Ahx-Ub-VS probe labelling ([7]; compound concentration: 25uM): -0.535
- log2 ratio of Biotin-Ahx-Ub-VS probe labelling ([7]; compound concentration: 50uM): -0.958
- log2 ratio of Biotin-Ahx-Ub-VS probe labelling ([7]; compound concentration: 100uM): -1.39 (active)
- log2 ratio of Biotin-Ahx-Ub-VS probe labelling ([7]; compound concentration: 200uM): -2.13 (active)
- log2 ratio of Biotin-Ahx-Ub-VS probe labelling ([8]; compound concentration: 0.78uM): -0.176
- log2 ratio of Biotin-Ahx-Ub-VS probe labelling ([8]; compound concentration: 1.56uM): -0.178
- log2 ratio of Biotin-Ahx-Ub-VS probe labelling ([8]; compound concentration: 3.13uM): -0.176
- log2 ratio of Biotin-Ahx-Ub-VS probe labelling ([8]; compound concentration: 6.25uM): -0.252
- log2 ratio of Biotin-Ahx-Ub-VS probe labelling ([8]; compound concentration: 12.5uM): -0.529
- log2 ratio of Biotin-Ahx-Ub-VS probe labelling ([8]; compound concentration: 25uM): -0.893
- log2 ratio of Biotin-Ahx-Ub-VS probe labelling ([8]; compound concentration: 50uM): -1.41 (active)
- log2 ratio of Biotin-Ahx-Ub-VS probe labelling ([8]; compound concentration: 100uM): -2.07 (active)
- log2 ratio of Biotin-Ahx-Ub-VS probe labelling ([8]; compound concentration: 200uM): -2.61 (active)
- log2 ratio of Biotin-Ahx-Ub-VS probe labelling ([9]; compound concentration: 50uM): -0.491
- log2 ratio of Biotin-Ahx-Ub-VS probe labelling ([9]; compound concentration: 200uM): -1.4 (active)
- log2 ratio of Biotin-Ahx-Ub-VS probe labelling ([10]; compound concentration: 50uM): -0.395
- log2 ratio of Biotin-Ahx-Ub-VS probe labelling ([10]; compound concentration: 200uM): -0.505
- log2 ratio of Biotin-Ahx-Ub-VS probe labelling ([11]; compound concentration: 50uM): -0.0958
- log2 ratio of Biotin-Ahx-Ub-VS probe labelling ([11]; compound concentration: 200uM): -0.146
- log2 ratio of Biotin-Ahx-Ub-VS probe labelling ([12]; compound concentration: 50uM): -0.447
- log2 ratio of Biotin-Ahx-Ub-VS probe labelling ([12]; compound concentration: 200uM): -0.51
- log2 ratio of Biotin-Ahx-Ub-VS probe labelling ([13]; compound concentration: 50uM): -0.294
- log2 ratio of Biotin-Ahx-Ub-VS probe labelling ([13]; compound concentration: 200uM): -0.346
- log2 ratio of Biotin-Ahx-Ub-VS probe labelling ([14]; compound concentration: 50uM): -0.216
- log2 ratio of Biotin-Ahx-Ub-VS probe labelling ([14]; compound concentration: 200uM): -0.205
- log2 ratio of Biotin-Ahx-Ub-VS probe labelling ([15]; compound concentration: 50uM): -0.174
- log2 ratio of Biotin-Ahx-Ub-VS probe labelling ([15]; compound concentration: 200uM): -0.415
- log2 ratio of Biotin-Ahx-Ub-VS probe labelling ([16]; compound concentration: 50uM): 0.000974
- log2 ratio of Biotin-Ahx-Ub-VS probe labelling ([16]; compound concentration: 200uM): -0.823
- log2 ratio of Biotin-Ahx-Ub-VS probe labelling ([17]; compound concentration: 50uM): 0.0593
- log2 ratio of Biotin-Ahx-Ub-VS probe labelling ([17]; compound concentration: 200uM): -0.446
- log2 ratio of Biotin-Ahx-Ub-VS probe labelling ([18]; compound concentration: 50uM): -0.424
- log2 ratio of Biotin-Ahx-Ub-VS probe labelling ([18]; compound concentration: 200uM): -0.874
- log2 ratio of Biotin-Ahx-Ub-VS probe labelling ([19]; compound concentration: 50uM): -0.0278
- log2 ratio of Biotin-Ahx-Ub-VS probe labelling ([19]; compound concentration: 200uM): -0.809
- log2 ratio of Biotin-Ahx-Ub-VS probe labelling ([20]; compound concentration: 50uM): -0.284
- log2 ratio of Biotin-Ahx-Ub-VS probe labelling ([20]; compound concentration: 200uM): -0.721
